Source: PubChem BioAssay (NCATS)
Inconclusive results are not listed. Calls of active or inactive are those of the source. Unless noted, calls come from the whole dose curve; as a rule, active = well fitted curve in the direction sought with a large enough effect; inconclusive = small, poorly fitted or top-dose-only effect, or another doubt; inactive = no such curve, though single readings can be large; an effect the other way counts as inactive or inconclusive.

What was measured:
[1] = S16 Schwann cell PMP22 intronic element beta-lactamase assay (AID 624044; calls by dose curve; note: nearly all actives have a fitted effect of over 15% in size; note: potency is the fitted concentration of half-maximal effect); conditions: S16 rat Schwann cells, PMP22 element beta-lactamase FRET, 24 h; ratio activity, negative = inhibition: at 38.3 µM (top of the series)
How it was run: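 Beta-lactamase reporter under a PMP22 intronic regulatory element in stable S16 rat Schwann cells; 24 h compound exposure. 460 nm blue signal normalized between DMSO (0%) and potassium clavulanate, with 535 nm FRET tracking viability; curves classed by r2 and response.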

[2] = S16 Schwann cell PMP22 intronic element firefly luciferase assay (AID 624032); note: nearly all actives have a fitted effect of over 30% in size
How it was run: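 Rat S16 Schwann cells stably carrying a PMP22 intronic element-driven Fluc reporter were seeded overnight, then exposed to compounds for 24 h at 37 °C. Luminescence was normalized to PTC124 (positive control) and DMSO (0% activity).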

[3] = biological target: Glutaminase kidney isoform, mitochondrial (Homo sapiens) (UniProt O94925); assay: qHTS for Inhibitors of Glutaminase (GLS): LOPAC Validation (AID 624146); note: nearly all actives have a fitted effect of over 60% in size; note: potency is the fitted concentration of half-maximal effect
How it was run: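 hKGA in 45 mM KH2PO4 (pH 8.2), 0.02% Tween-20 with compound, then 1mM L-Glutamine (stock as added) plus glutamate oxidase/HRP/Amplex red coupling mix. Fluorescence read initially and after 30 min at RT; signal change reflects glutamate formation.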

[4] = qHTS of Trypanosoma Brucei Inhibitors: LOPAC Validation (AID 624147)
How it was run: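 ADP (130 uM final) triggers the TbPYK reaction after compound addition; incubation is 45 min at room temperature. Kinase-Glo Plus is then added and luminescence imaged. Normalized data are fitted to concentration-effect curves.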

[5] = biological target: Glucagon-like peptide 1 receptor (Homo sapiens) (UniProt P43220); assay: qHTS of GLP-1 Receptor Agonists: LOPAC Validation (AID 624148);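 note: higher luminescence signal means agonism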
How it was run: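 HEK293 cells stably co-expressing a cAMP-responsive luciferase reporter and a hypersensitive GLP-1R were plated 12 h at 37 °C and exposed to compounds for 4-6 hr at 37 °C, 5% CO2. Luminescence was read 12 min after adding detection reagent.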

[6] = qHTS of Nrf2 Activators: LOPAC Validation (AID 624149); note: potency is the fitted concentration of half-maximal effect
How it was run: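 Cells (AREc32_Fluc) are plated at 1000 per well in OPTI-MEM containing 5% FBS and left overnight. Compounds are pinned in and incubated 24 hr at 37 deg C, and firefly luciferase is detected with Steady-Glo.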

[7] = HTS Assay for Allosteric Antagonists of the Human D2 Dopamine Receptor: Hit Validation in HTRF (AID 624455);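 note: stable D1 dopamine receptor cell line scored for blocking the D1 response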
How it was run: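 Inhibition of the D1-mediated response is measured by HTRF in cells that stably express the D1 dopamine receptor. Compounds reaching this step are hits from calcium-flux antagonism testing at EC80 dopamine in inducible Hek293 Trex D2 cells.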

[8] = Cytotoxicity counterscreen for NFkB agonists and antagonists (AID 624476);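 note: cells exposed to compound for 48 hours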
[9] = qHTS Assay for Identification of Small Molecule Agonists for NFkB Signaling Pathway. (AID 624478)
How it was run: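 Activators were sought in reporter cells stimulated at the TNF alpha EC50 (10 pM final). Compound and cytokine were co-incubated 5 hours at 37 C before beta-lactamase substrate detection by dual-emission fluorescence.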

Measured: Potency

Sequence of Glucagon-like peptide 1 receptor (Homo sapiens) (P43220 whole entry, looked up): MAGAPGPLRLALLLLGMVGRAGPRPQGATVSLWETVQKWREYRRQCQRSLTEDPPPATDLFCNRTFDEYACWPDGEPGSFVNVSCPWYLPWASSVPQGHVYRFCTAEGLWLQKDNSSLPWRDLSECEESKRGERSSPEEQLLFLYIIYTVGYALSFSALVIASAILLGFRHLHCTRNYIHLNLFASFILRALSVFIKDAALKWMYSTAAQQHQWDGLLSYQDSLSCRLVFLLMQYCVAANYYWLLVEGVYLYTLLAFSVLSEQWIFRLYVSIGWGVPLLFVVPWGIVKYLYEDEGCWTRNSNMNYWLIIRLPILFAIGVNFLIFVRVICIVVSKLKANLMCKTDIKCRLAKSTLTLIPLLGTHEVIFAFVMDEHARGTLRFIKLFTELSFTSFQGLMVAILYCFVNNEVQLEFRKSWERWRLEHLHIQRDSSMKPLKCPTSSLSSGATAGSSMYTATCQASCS
Sequence of Glutaminase kidney isoform, mitochondrial (Homo sapiens) (O94925 whole entry, looked up, canonical isoform): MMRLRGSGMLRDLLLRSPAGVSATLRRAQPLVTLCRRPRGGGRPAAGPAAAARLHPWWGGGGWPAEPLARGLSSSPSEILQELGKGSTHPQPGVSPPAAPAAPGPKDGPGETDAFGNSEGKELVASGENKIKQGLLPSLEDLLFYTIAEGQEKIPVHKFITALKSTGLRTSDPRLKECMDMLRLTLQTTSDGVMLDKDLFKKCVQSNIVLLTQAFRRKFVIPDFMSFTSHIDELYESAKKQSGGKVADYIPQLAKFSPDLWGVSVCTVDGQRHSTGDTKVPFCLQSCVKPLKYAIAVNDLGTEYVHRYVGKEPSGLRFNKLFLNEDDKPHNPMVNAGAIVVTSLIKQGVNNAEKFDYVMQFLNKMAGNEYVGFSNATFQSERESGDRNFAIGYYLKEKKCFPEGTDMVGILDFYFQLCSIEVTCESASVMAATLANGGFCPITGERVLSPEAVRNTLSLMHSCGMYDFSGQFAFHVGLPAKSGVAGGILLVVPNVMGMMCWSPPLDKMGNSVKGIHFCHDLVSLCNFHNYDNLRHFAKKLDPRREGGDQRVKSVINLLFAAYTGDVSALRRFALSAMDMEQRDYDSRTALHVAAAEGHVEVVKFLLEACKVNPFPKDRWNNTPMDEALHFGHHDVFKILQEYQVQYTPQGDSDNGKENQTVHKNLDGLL

CN1CCC(=C2c3ccccc3Sc3ccccc32)CC1
inactive: [1]

CC1(C)CCC(NC(=O)[C@@H](N)CCC(=O)O)CC1
not listed: [1] | [8] | [9]
inactive: all other assays above

CC(C)COC(=O)OCN1C(=O)CN(CCN2CC(=O)N(COC(=O)OCC(C)C)C(=O)C2)CC1=O
not listed: [1] | [8] | [9]
inactive: all other assays above

CCCC1O[C@@H]2C[C@H]3[C@@H]4CCC5=CC(=O)C=C[C@]5(C)[C@H]4[C@@H](O)C[C@]3(C)[C@]2(C(=O)CO)O1 (stereo partly specified)
inactive: [3] | [4] | [5] | [6] | [7]

CNCCC(Oc1ccccc1C)c1ccccc1 (stereo unspecified)
inactive: [1] | [3] | [4] | [5] | [6]

CC(C)C[C@H]1C(=O)N2CCC[C@H]2[C@]2(O)O[C@](NC(=O)[C@@H]3C=C4c5cccc6[nH]c(Br)c(c56)C[C@H]4N(C)C3)(C(C)C)C(=O)N12
inactive: [4] | [5] | [6]

CCCCCCCCCCCCCCNCCO
inactive: [1]

COc1cc2c(cc1O)CC[C@@H]1[C@@H]2CC[C@]2(C)[C@@H](O)CC[C@@H]12
active: [3] 1.58 µM
not listed: [1] | [2]
inactive: all other assays above

COc1cc(NS(C)(=O)=O)ccc1Nc1c2ccccc2nc2ccccc12
active: [1] 7.94 µM | [3] 1 µM
inactive: [4] | [5] | [6] | [7]

Oc1ccc(O)cc1
inactive: [4] | [5] | [7]
active: [1] 19.9 µM | [3] 2.51 µM | [6] 18.4 µM
